PD-1 reversal = activators reversing PD-1 mediated T-cell inhibition; primary human CD4 T cells, PD-L1 beads, CellTiter-Glo 96 h; activation, % (test concentration not listed); 29,000 tested, under 10 active; call rule not given here;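 note: 0% = median vehicle wells and 100% = positive control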
ROS inducer = inducers of reactive oxygen species in cancer cells; U2OS ROS induction, H2DCF-DA fluorescence; ROS induction (% of piperlongumine), % at 10 µM; AID 624156; 46,000 compounds, 2% hits; in the data active = ROS induction above about 79%, passing the limit was not always enough;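 note: 0% = DMSO vehicle median and 100% = reference compound median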
NOMO-1 viab = STK33 inhibitor candidate reducing NOMO-1 cell viability. inhibition, % (concentration not given with the values). AID 2330. 37,000 compounds, 7.5% hits. NOMO-1 AML viability, CellTiter-Glo luminescence, 72 h; in the data active = inhibition above about 80%
The depositor's hits bear a star; ? = inconclusive; nt = no result shown. The sample as a whole holds a higher share of hits than the screen did.

SMILES	PD-1 reversal	ROS inducer	NOMO-1 viab
C=CCN1C(=O)C(Cc2ccc(O)cc2)NC1=S (centres undefined)	nt	-11	nt
Cc1ccc2nc(NCCCO)[nH]c2c1	nt	nt	26
CC1=NN(C(=O)CCc2ccccc2)C(O)(c2ccccc2)C1 (centres undefined)	nt	-2	nt
C[C@@H]1CN([C@H](C)CO)C(=O)c2cc(NS(=O)(=O)c3ccccc3)ccc2O[C@H]1CN(C)Cc1ccc(-c2ccccc2)cc1	-1	68	107*
Cc1ccc(S(=O)(=O)NC(C)C(=O)Nc2ccc(C)c(Cl)c2)cc1 (centres undefined)	nt	nt	21
c1nncn1N=C1CCCCC1	0	23	2
c1ccc2[nH]c(SCCSc3nc4ccccc4[nH]3)nc2c1	1	3	83*
O=C1O[C@@H](c2ccccc2)[C@@H](c2ccccc2)N2[C@@H](c3ccccc3OCCO)[C@]3(C(=O)Nc4ccc(C#CC5(O)CCCCCC5)cc43)[C@@H](C(=O)NC[C@H](O)c3ccccc3)[C@H]12	nt	60	nt
COc1nc(-c2ccccc2Cl)c2cc(Br)ccc2n1	nt	-5	nt
CCOC(=O)Cn1c(-c2cccnc2)nc(-c2ccccc2)c1-c1ccccc1	-12	74	115*
Cc1ccc(C2C(C(=O)c3ccc(Br)cc3)C(=O)C(=O)N2CCCN(C)C)cc1 (centres undefined)	nt	-11	nt
COc1cccc(NC(=O)c2cnccc2C(F)(F)F)c1	0	16	1
COCCOC(=O)N1C(=O)[C@@]2(c3cc(C#CC4=CCCCC4)ccc31)[C@H](C(N)=O)[C@H]1C(=O)O[C@H](c3ccccc3)[C@H](c3ccccc3)N1[C@@H]2c1ccccc1OCCO	nt	138*	nt
COc1ccccc1NC(=O)CN1C(=O)C2C3CCC(C3)C2C1=O (centres undefined)	-2	nt	10
Cc1c2cnn(-c3ccccc3)c(=O)c2c(C)n1CCCC(=O)N(C)Cc1ccccc1	nt	40	nt
FC(F)(F)Oc1ccc(-c2nnc(-c3cccnc3)o2)cc1	nt	-2	nt
Cc1ccc(CNC(=O)CCCc2nnc3n4nc(C)nc4c4ccccc4n23)cc1	nt	20	nt
C[C@H](CO)N1C[C@H](C)[C@H](CN(C)C(=O)Nc2ccc3c(c2)OCO3)Oc2ncc(/C=C/c3ccccc3)cc2C1=O	nt	120*	nt
COc1ccc(C(C)C)cc1S(=O)(=O)n1nnc2ccccc21	0	-16	-2
Cc1ccc(-c2ccc(OC(=O)c3ccccc3F)cc2)cc1	0	25	9
COc1cc(COc2ccc3c4c(c(=O)oc3c2)CCC4)cc(OC)c1OC	2	35	34
O=C1C2ON(c3ccc(Cl)cc3)C(c3ccc(F)cc3)C2C(=O)N1Cc1ccccc1 (centres undefined)	nt	-8	nt
COC(=O)C(CC#Cc1ccc2c(c1)[C@]1(C(=O)N2)[C@H](C(=O)NC[C@H](O)c2ccccc2)[C@H]2C(=O)O[C@H](c3ccccc3)[C@H](c3ccccc3)N2[C@@H]1c1ccccc1OCCO)C(=O)OC	nt	113*	nt
O=C(NC=Nc1cccnc1)C1COc2ccccc2O1 (centres undefined)	nt	-9	nt
CCOc1ccc(-n2c(SCc3ccccc3)nnc2-c2cccnc2)cc1	nt	26	nt
SMILES	PD-1 reversal	ROS inducer	NOMO-1 viab
COC(=O)CN(c1cc([N+](=O)[O-])ccc1OC)S(C)(=O)=O	nt	nt	100*
COc1ccc2cc3[n+](cc2c1OC)CCc1cc2c(cc1-3)OCO2	0	-4	110*
Cc1ccc(S(=O)(=O)Nc2ccc3c(c2)C(=O)N([C@@H](C)CO)C[C@H](C)[C@@H](CN(C)Cc2ccc(C(F)(F)F)cc2)O3)cc1	0	?	?
C[C@H](CO)N1C[C@H](C)[C@@H](CN(C)Cc2ccc(Cl)c(Cl)c2)Oc2c(NC(=O)Nc3ccc(C(F)(F)F)cc3)cccc2C1=O	-4	0	109*
CC(C)NC(=O)Nc1ccc2c(c1)C(=O)N([C@H](C)CO)C[C@H](C)[C@H](CN(C)C(=O)Cc1ccccc1)OCCCC[C@@H](C)O2	0	6	-6
CCc1cc(-c2[nH]ncc2-c2nc(C)cs2)c(O)cc1OC(C)C(=O)NN (centres undefined)	0	31	21
C[C@H]1CN([C@@H](C)CO)C(=O)Cc2cc(NC(=O)Nc3ccc(C(F)(F)F)cc3)ccc2O[C@@H]1CN(C)CC1CCCCC1	1	0	125*
CCOC(=O)CN(C1=NS(=O)(=O)c2ccccc21)c1ccccc1	nt	4	nt
C[C@@H]1CCCCO[C@@H](CN(C)S(=O)(=O)c2ccccc2)[C@@H](C)CN([C@H](C)CO)C(=O)c2cc(NC(=O)c3ccccc3)ccc2O1	nt	132*	36
N#CCCCN1C(=O)C(O)(CC(=O)c2ccc(Br)s2)c2ccccc21 (centres undefined)	-1	-10	47
CC(C)NC(=O)Cn1cc2c(n1)CCCC2	nt	7	nt
CC1(C)C=Cc2c(cc3occ(-c4ccc5c(c4)OCO5)c(=O)c3c2O)O1	nt	15	47
Cc1ccc2ccc(C(Nc3ccccn3)c3ccc(Cl)c(Cl)c3)c(O)c2n1 (centres undefined)	-14	nt	117*
C[C@@H]1CN([C@H](C)CO)C(=O)Cc2cc(NS(=O)(=O)c3ccc(Cl)cc3)ccc2O[C@H]1CN(C)C(=O)Nc1ccc(F)cc1	nt	-3	5
O=C(Nc1ccc(Cl)cc1Cl)c1cc2nc3c(c(C(F)(F)F)n2n1)CCc1ccccc1-3	nt	-3	nt
C[C@H](CS)C(=O)N1CCC[C@H]1C(=O)O	nt	4	12
Cc1ccc(Nc2nc(Nc3ccc(C)cc3)nc(N3CCCCC3)n2)cc1	nt	50	nt
C[C@@H]1CN([C@H](C)CO)C(=O)c2cccc(NC(=O)NC3CCCCC3)c2O[C@@H]1CN(C)Cc1ccc(Oc2ccccc2)cc1	-2	31	60
O=C(O)CN1C(=O)CCS(=O)(=O)c2ccccc21	nt	-4	nt
CC(C)(C)C1=Nn2c(nnc2-c2ccccc2)SC1	nt	50	nt
O=C1C(Cc2ccc(-c3nn[nH]n3)cc2)=C(c2ccccc2)S(=O)(=O)c2ccccc21	3	44	43
C[C@@H]1CN([C@H](C)CO)C(=O)Cc2cc(NC(=O)NC3CCCCC3)ccc2O[C@H]1CN(C)Cc1ccc(C(=O)Nc2ccccc2N)cc1	-1	0	16
O=C(Cn1sc2ccccc2c1=O)N1CCN(c2ccccc2)CC1	nt	-8	nt
C[C@H](CO)N1C[C@H](C)[C@H](CN(C)CC2CC2)OCc2cnnn2CCCC1=O	nt	137*	nt
C[C@H](CO)N1C[C@H](C)[C@@H](CN(C)Cc2ccc(-c3ccccc3)cc2)Oc2c(NC(=O)c3ccncc3)cccc2C1=O	-2	149*	83*
CC(C)CN(CC(C)C)S(=O)(=O)N1CCC(C(=O)N2CCOCC2)CC1	nt	-1	nt
C[C@@H]1CN([C@H](C)CO)C(=O)Cc2cc(N(C)C)ccc2O[C@H]1CN(C)Cc1ccc(C(=O)Nc2ccccc2N)cc1	-2	51	127*
CSc1ccc(S(=O)(=O)Nc2c(C)cc(OCC(=O)N3CCOCC3)cc2C)cc1	nt	-7	nt
C[C@@H]1CN([C@@H](C)CO)C(=O)c2cccc(NS(=O)(=O)c3ccc(Cl)cc3)c2O[C@@H]1CN(C)Cc1ccc(C(=O)Nc2ccccc2N)cc1	-5	37	128*
